{"source": "PubChem BioAssay (NCATS)", "note": "Results filed as inconclusive are left out. Values without a mark were called inactive. Calls of active or inactive are those of the source. Calls come from the whole dose curve; as a rule, active = well fitted inhibition curve with a large enough effect; inconclusive = small, poorly fitted or top-dose-only effect; inactive = no such curve, though single readings can be large or run the other way. Non-standard residues stand in square brackets, D forms with d. Residues, ends and D or L forms follow the SMILES beside them. Potency is the fitted concentration of half-maximal effect.", "data": [{"assay": "BET inhibitor-based combinations targeting novel dependencies in MECOM-rearranged (r) AML: SET-2 cell line (AID 2202231); note: nearly all actives have a fitted effect of over 35% in size", "conditions": "SET-2 AML cells viability, CellTiter-Glo luminescence, 48 h; viability: stronger effect = lower value, series mostly up to about 46 µM", "excerpt": "Ecotropic viral insertion site 1 (EVI1) is located on chromosome 3q26.2 as part of the MECOM (MDS and EVI1 complex) locus. Under normal hematopoiesis, EVI1 is a regulator of hematopoietic stem cell maintenance and self-renewal and EVI1 levels decrease as the cells differentiate. In approximately 5-10% of de novo acute myeloid leukemia (AML) EVI1 is aberrantly expressed, including Chromosomal inv(3)(q21;q26.2) or t(3;3)(q21;q26.2) alterations (MECOM-r) that account for about 50% of AML with EVI1 overexpression 31. AMLs with high levels of EVI1 have a poor prognosis and an overall survival time averaging between 10-14 months. EVI1 overexpression confers resistance in leukemia cells, highlighting the need to develop new targeted therapies for EVI1 overexpressing AMLs.\nHere, we performed an unbiased chemical drug screening by evaluating the single agent activity of a collection of 2,480 oncology-focused, approved and investigational drugs (NCATS Mechanism Interrogation Plates, MIPE v5.0) against a panel of seven AML cell lines. These included four MECOM-r cell-lines (AML-191, AML-194, UCSD-AML1 and HNT-34) and three non-MECOM-r AMLs (MV4-11, OCI-AML3 and SET-2). Exploiting the mechanistic redundancy built in the library, we identified target-level sensitivities in MECOM-r AML cells and relative activity as compared to other AML subtypes.\nA collection of 2480 mechanistically annotated dugs (MIPE v5.0) was used to screen four 3q26.2 rearranged AML cell lines and three non-3q26.2 rearranged AML cell lines. This library purposely exploits redundancy by including multiple inhibitors of key onco-targets, while simultaneously encompassing mechanistic diversity, targeting more than 800 distinct mechanisms of action. Briefly, cells were seeded in 5 uL of growth media using a Multidrop Combi dispenser into 1536 well white polystyrene tissue culture treated plates (Corning) at a density of 500cells/well. For each cell-line, for each of the 2480 drugs in MIPE v5.0 library, an 11-point dose curve was generated via a 1536 pin-tool. Plates were incubated for 48 hr at standard incubator conditions, covered by a stainless steel gasketed lid to prevent evaporation. Cell viability was determined by luminescence based, Cell Titer Glo assay (Promega). In detail, 3 uL of Cell Titer Glo were added to each well and plates were incubated at room temperature for 15 min with a stainless-steel lid in place. Luminescence readings were taken using a Viewlux (PerkinElmer) with a 2 s exposure time per plate. Compound dose-response curves were normalized to DMSO and empty well controls on each plate. Quantitative drug activity data from dose-response curves was determined utilizing area Under the Curve (AUC) and Z-transformed AUC (Z-AUC, a mean-centering transformation applied to each individual cell-line screened).", "units": {"viability": "%"}, "values": [{"smiles": "Clc1cccc(-c2ccc(-c3nnc(CCCc4ccc5cccnc5n4)o3)cc2)c1", "viability": 119}, {"smiles": "Fc1ccc(-c2csc3ncnc(NCc4ccc5c(c4)OCO5)c23)cc1", "Potency": "5.9 µM (active)"}, {"smiles": "C=C1C(=O)O[C@H]2C[C@H](C)C(/C=C/C(C)=O)=CC[C@H]12", "Potency": "4.68 µM (active)"}, {"smiles": "CN(C(=O)c1c(O)c2ccccc2n(C)c1=O)c1ccccc1", "viability": 76.1}, {"smiles": "C[C@H]1[C@H](O)O[C@@H]2O[C@@]3(C)CC[C@H]4[C@H](C)CC[C@@H]1[C@@]24OO3", "Potency": "1.32 µM (active)"}, {"smiles": "Nc1nc(OC(c2ccc(-c3cccc(F)c3)cc2)C(F)(F)F)cc(-c2ccc(C[C@H](N)C(=O)O)cc2)n1", "note": "(stereo not given in full)", "viability": 120}, {"smiles": "Cc1cc(Nc2ncnc3ccc(NC4=NC(C)(C)CO4)cc23)ccc1Oc1ccn2ncnc2c1", "Potency": "20.9 µM (active)"}, {"smiles": "COc1cccc(Nc2ncnn3ccc(CN4CC[C@@H](N)[C@H](O)C4)c23)c1", "viability": 90.8}, {"smiles": "Cc1c[nH]c2nc(Nc3ccc(N4CCN(C)CC4)c(F)c3)nc(-c3cccc(CC#N)c3)c12", "Potency": "2.63 µM (active)"}, {"smiles": "CNC(=O)c1c(C)oc2cc(Oc3ncnc4cc(OC)c(OC)cc34)ccc12", "viability": 116}, {"smiles": "Cn1nccc1Nc1nccc(-c2cc3c(s2)C(C)(C)N(CCN2CCOCC2)C3=O)n1", "viability": 105}, {"smiles": "CN1C(C(=O)Nc2ccccn2)=C(O)c2sccc2S1(=O)=O", "viability": 113}, {"smiles": "COc1cc(=C2C=c3ccccc3=N2)[nH]/c1=C/c1[nH]c(C)cc1C", "Potency": "4.17 µM (active)"}, {"smiles": "C[C@@H](OC[C@@]1(c2ccccc2)CC[C@]2(CCC(=O)N2)CN1)c1cc(C(F)(F)F)cc(C(F)(F)F)c1", "Potency": "20.9 µM (active)"}, {"smiles": "Cc1ccc(NC(=O)[C@H]2CCCN(C(=O)c3c(C)cccc3F)[C@H]2c2ccc(NC3CCCC3)cc2)cc1C(F)(F)F", "viability": 94.7}, {"smiles": "O=c1ncccn1[C@@H]1O[C@H](CO)[C@@H](O)[C@H]1O", "viability": 109}, {"smiles": "O=C(CCc1ccc(O)cc1)c1c(O)cc(O)cc1O[C@@H]1O[C@H](CO)[C@@H](O)[C@H](O)[C@H]1O", "viability": 76.1}, {"smiles": "O=S(=O)(c1cccc2cnccc12)N1CCCNCC1", "viability": 101}, {"smiles": "CO[C@@H]1[C@@H](O)[C@H](O)[C@@H](n2c3c(Cl)cccc3c3c4c(c5c6cccc(Cl)c6[nH]c5c32)C(=O)NC4=O)O[C@H]1CO", "Potency": "1.32 µM (active)"}, {"smiles": "CCC(=O)OCC(=O)C1(OC(=O)CC)C(C)CC2C3CCC4=CC(=O)C=CC4(C)C3(F)C(O)CC21C", "note": "(stereo not given)", "viability": 109}, {"smiles": "Cc1ccc(-n2c(C)cc(-c3nnc4n3CCCCC4)c2C)cc1", "viability": 104}, {"smiles": "O=C1NC(=O)/C(=C\\c2ccc(-c3ccc(F)cc3)o2)S1", "Potency": "20.9 µM (active)"}, {"smiles": "COc1ccc2c(c1OC)C(=O)OC2[C@H]1c2c(cc3c(c2OC)OCO3)CCN1C", "note": "(stereo not given in full)", "Potency": "16.6 µM (active)"}, {"smiles": "CCC(C)CNCC(=O)N1CCc2sccc2C1c1cccc(C)n1", "note": "(stereo not given)", "viability": 95.4}, {"smiles": "CC[C@H](C)C(=O)O[C@H]1C[C@H](O)C=C2C=C[C@H](C)[C@H](CC[C@@H](O)C[C@@H](O)CC(=O)O)[C@H]21", "viability": 113}, {"smiles": "Cc1cnc(Nc2ccc(CN3CCOCC3)cc2)nc1Nc1cccc(S(=O)(=O)NC(C)(C)C)c1", "Potency": "2.63 µM (active)"}, {"smiles": "CO[C@H]1C(=O)[C@]2(C)[C@@H](OC)C[C@H]3OC[C@@]3(OC(C)=O)[C@H]2[C@H](OC(=O)c2ccccc2)[C@]2(O)C[C@H](OC(=O)[C@H](O)[C@@H](NC(=O)OC(C)(C)C)c3ccccc3)C(C)=C1C2(C)C", "Potency": "0.0037 µM (active)"}, {"smiles": "NC[C@@](O)(c1ccc(Cl)cc1)c1ccc(-c2cn[nH]c2)cc1", "Potency": "7.42 µM (active)"}, {"smiles": "Cc1cc(O[C@@H](CCC(F)(F)F)c2ccc(C(=O)NCCC(=O)O)cc2)cc(C)c1-c1ccc(C(C)(C)C)cc1", "Potency": "20.9 µM (active)"}, {"smiles": "CC(C)OC(=O)[C@H](C)N[P@](=O)(OC[C@H]1O[C@@H](n2ccc(=O)[nH]c2=O)[C@](C)(F)[C@@H]1O)Oc1ccccc1", "viability": 107}, {"smiles": "CNCCN(C)Cc1cn[nH]c1-c1ccc(OC2CC(OCCC3CCOCC3)C2)cc1", "note": "(stereo not given)", "viability": 95.3}, {"smiles": "O=C(O)CNC(=O)c1ncc(-c2cccc(Cl)c2)cc1O", "viability": 110}, {"smiles": "Cc1c(-c2cnccn2)ssc1=S", "viability": 94.7}, {"smiles": "CC(C)C[C@@H]1NC(=O)[C@@H](C(C)C)NC(=O)[C@@H]2CCCN2C(=O)[C@@H](CC(=O)O)NC(=O)[C@@H](Cc2c[nH]c3ccccc23)NC1=O", "note": "(cyclo(L[dW][dD]P[dV]))", "viability": 110}, {"smiles": "CNC(=O)CCc1cc(-c2ccc(-c3ccc(C(F)(F)F)cc3)cc2)n(-c2ccc(N3CCNCC3)cc2)n1", "Potency": "7.42 µM (active)"}, {"smiles": "NC(=O)C1=C(O)[C@@]2(O)C(=O)C3=C(O)c4c(O)cccc4C[C@H]3C[C@H]2CC1=O", "Potency": "4.68 µM (active)"}, {"smiles": "O=C(O)c1cccnc1", "viability": 118}, {"smiles": "CC[C@H](CC[C@@H](C)[C@H]1CC[C@H]2[C@@H]3CC=C4C[C@@H](O)CC[C@]4(C)[C@H]3CC[C@]12C)C(C)C", "viability": 104}, {"smiles": "C[C@H](NC(=O)[C@H]1NCC[C@@H]1O)c1ccc(-c2noc(CCC3CCCC3)n2)cc1", "outcome": "inactive; activator; fitted 0.0033 uM"}, {"smiles": "COc1cc2c(cc1O)CCN[C@]21CS[C@@H]2c3c(OC(C)=O)c(C)c4c(c3[C@H](COC1=O)N1[C@@H]2[C@H]2c3c(cc(C)c(OC)c3O)C[C@@H]([C@@H]1O)N2C)OCO4", "Potency": "0.0096 µM (active)"}]}]}
